Data from PubChem BioAssay (NCI).
Several values for one entry are separate records, joined by “and”; a condition that tells them apart may be missing. Equal values may be shown once. The panel holds about 79,000 compounds, 15% with a hit somewhere; the sample as a whole holds those more often. Activity calls are given as the source filed them. Cut-off read from the data, not from the text of the source: active = growth inhibition above about 70%; inactive = the rest.

What was measured:
[1] = NCI Yeast Anticancer Drug Screen. Data for the rad50 strain (AID 155);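 note: 0% = growth of vehicle-only cultures of the same strain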; conditions: S. cerevisiae rad50 strain growth inhibition; at 50.0 µM; stronger effect = higher value
Summary of the method: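 Yeast carrying a defined DNA repair defect were exposed to test compounds, and growth was compared with vehicle-treated controls to give percent inhibition.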

[2] = NCI Yeast Anticancer Drug Screen. Data for the mec2-1 strain (AID 157); conditions: S. cerevisiae mec2-1 strain, at 50.0 µM, stronger effect = higher value
Summary of the method: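 Yeast mec2-1 mutant treated with compound. Readout: growth inhibition vs vehicle controls.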

[3] = NCI Yeast Anticancer Drug Screen. Data for the sgs1 mgt1 strain (AID 161);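 note: 0% = growth of cultures given vehicle only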; conditions: S. cerevisiae sgs1 mgt1 strain, at 50.0 µM, stronger effect = higher value
Summary of the method: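 Read-out: growth inhibition vs vehicle controls. Cells: mutant yeast strain deficient in DNA damage repair.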

[4] = NCI Yeast Anticancer Drug Screen. Data for the cln2 rad14 strain (AID 165);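 note: 0% = growth equal to vehicle treated cultures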; conditions: S. cerevisiae cln2 rad14 strain, at 50.0 µM, stronger effect = higher value
Summary of the method: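 cln2 rad14 yeast strain; compound exposure; growth inhibition read vs vehicle controls.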

[5] = NCI Yeast Anticancer Drug Screen. Data for the bub3 strain (AID 167); conditions: S. cerevisiae bub3 mutant strain, at 50.0 µM, stronger effect = higher value
Summary of the method: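 Compounds were applied to a genetically altered yeast strain carrying a cell-cycle control defect. Growth inhibition was scored against vehicle-treated controls.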

[6] = NCI Yeast Anticancer Drug Screen. Data for the mlh1 rad18 strain (AID 175); conditions: S. cerevisiae mlh1 rad18 strain growth inhibition; at 50.0 µM; stronger effect = higher value
Summary of the method: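 Yeast w/ defined DNA-repair lesions; compound exposure; growth vs vehicle controls → % inhibition.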

Measured: growth inhibition

COc1cc2c(cc1O)N=C[C@@H]1CCC(O)N1C2=O (mixture of isomers)
inactive: [1] 19.6% | [2] 16.3% | [3] 19.2% | [4] 58.8% | [5] -2.2% | [6] 3.9%

[CH3][Pb]([CH3])([CH3])[O]C(=O)c1ccc([N+](=O)[O-])cc1
inactive: [1] 28.7% | [2] -41% | [3] 25.1% | [4] 8.8% | [5] 1.15% | [6] 42.2%

NNc1ncc[nH]1
inactive: [1] -0.05% | [2] 1.2% | [3] -9.2% | [4] -1% | [5] 12.8% | [6] 4.55%

CC(=O)O.CC(=O)O.CC(=O)O.CC(=O)O.CC(=O)O.CC(=O)O.O.[Ti].[Ti]
inactive: [1] -6.65% | [2] -23.8% | [3] -23.6% | [4] -4.2% | [5] -10.1% | [6] -34%

CCCCN1CCC2(CC1)C(=O)NC(=S)NC2=O
inactive: [1] -12.4% | [2] -2.5% | [3] -3.65% | [4] 4.65% | [5] 6.25% | [6] -22.3%

[O-][n+]1c2ccccc2nn1-c1ccc(N(CCCl)CCCl)cc1
inactive: [1] 7.2% | [2] 0.35% | [3] -2.05% | [4] -6.95% | [5] -16.9% | [6] -22.1%

CN1CC(NC(=O)N(CCCl)N=O)CC2c3cccc4c3c(cn4N=O)CC21 (stereo not drawn)
inactive: [1] 17.8% | [2] 10.6% | [3] 21.4% | [4] 18.6% | [5] -3.7% | [6] 52.1%

Oc1ccc(CCNCc2cc3c(cc2Br)OCO3)cc1
inactive: [1] 18.7% | [2] 12% | [3] -11.1% | [4] 1.2% | [5] 32.9% | [6] 21.9%

COc1ccc(NC2=NCCO2)c2ccccc12
inactive: [1] -11.9% | [2] -42.3% | [3] -31.1% | [4] -0.3% | [5] -13.4% | [6] -20.9%

c1ccc([As]2[As](c3ccccc3)[As](c3ccccc3)[As]2c2ccccc2)cc1 (stereo not drawn)
active: [1] 99.5% | [2] 99.8% | [3] 99.8% | [4] 98.1% | [5] 99.2% | [6] 99.5%

O=[N+]([O-])NC1=NCCN1CCO
inactive: [1] -8.85% | [2] -3.95% | [3] -2.15% | [4] -16.6% | [5] -26.1% | [6] -18.9%

CC1(C)SC2C(NC(=O)Cc3ccccc3)C(=O)N2C1C(=O)O (stereo not drawn)
inactive: [1] 1.45% | [2] -16.6% | [3] -22.4% | [4] -97.3% | [5] -36.1% | [6] -9.6%

CCOC(=O)C(C)(C)C(OP(=S)(OCC)OCC)=C(C)C
inactive: [1] 4.6% | [2] 12.4% | [3] 12.7% | [4] 23.8% | [5] 18% | [6] 7.15%

OCC1OC(n2cnc3cc(Cl)c(Cl)cc32)C(O)C1O (stereo not drawn)
inactive: [1] -1.1% | [2] 13.8% | [3] 21.9% | [4] -19.5% | [5] 6.4% | [6] 5%

O=c1[nH]cc(CCl)c(=O)[nH]1
inactive: [1] 3.2% | [2] -17.2% | [3] 6.3% | [4] 25.9% | [5] 4.85% | [6] -0.15%

S=C(SSC(=S)N(Cc1ccccc1)Cc1ccccc1)N(Cc1ccccc1)Cc1ccccc1
inactive: [1] -1.7% | [2] 11.6% | [3] 2.95% | [4] -14.3% | [5] -20.6% | [6] 12%

O=C1NC(=O)C(F)C(O)N1 (stereo not drawn)
inactive: [1] -22.8% | [2] -17.8% | [3] -6.15% | [4] -14.8% | [5] 16.1% | [6] -8.2%

NC(=O)c1ccc([As](=O)(O)O)cc1[N+](=O)[O-]
inactive: [1] -2% | [2] 3.85% | [3] 5.05% | [4] -47.8% | [5] -6.9% | [6] -10.6%

CN(C)c1ccc2c(c1)Cc1ccccc1-2
inactive: [1] 1% | [2] -8.65% | [3] 18.2% | [4] -24.1% | [5] 44% | [6] -25.8%

CC(C(=O)O)C(Br)C(=O)O (stereo not drawn)
inactive: [1] -9% | [2] -8.7% | [3] 1.7% | [4] 3.55% | [5] 5.85% | [6] 9.7%

COc1cc(OC)cc(C(=O)Cc2c(C(=O)c3ccccc3)c3ccccc3n2C(=O)c2ccccc2)c1
inactive: [1] -5.5% | [2] -6% | [3] 0.1% | [4] -50.3% | [5] -2.15% | [6] 3.2%

CN1CCC2CC(=O)NC1(C)C2(C)C (stereo not drawn)
inactive: [1] 13.2% | [2] 2.05% | [3] 17.9% | [4] 4.5% | [5] -2.2% | [6] 11.9%

O=C(O)CCC(=O)O
inactive: [1] -8.1% and 5.7% | [2] -16.6% and -2.05% | [3] -22.3% and -6.35% | [4] -41.9% and 13.8% | [5] -28% and -2.05% | [6] -13.1% and 11.2%

CC[N+](C)(CC)CCC(C(=O)NC)(c1ccccc1)c1ccccc1
inactive: [1] -2.45% | [2] -1.35% | [3] -22.8% | [4] -34.6% | [5] 0.05% | [6] -19.1%

NC(=O)C(F)(F)Cl
inactive: [1] 12.8% | [2] 7.1% | [3] -20.4% | [4] 12.3% | [5] -28.8% | [6] -19.2%

[Co].[NH2-].[NH2-].[NH2-].[NH2-].[NH2-].[NH2-]
inactive: [1] -5% and 8.1% | [2] -15.3% and 9.05% | [3] -5.4% and 6.25% | [4] -19.8% and 10.1% | [5] 2.3% and 23.4% | [6] -2.9% and -5.85%

CN(C)c1ccc(N=[N+]=[N-])cc1
inactive: [1] 3.05% | [2] 11% | [3] 10.3% | [4] -74.8% | [5] -6.45% | [6] 8.15%

CCCCSCCC(N)P(=O)(O)O (stereo not drawn)
inactive: [1] -68.8% | [2] -62.4% | [3] -42.4% | [4] 2.8% | [5] -15.2% | [6] -44.1%

C1CC2OC2CC1C1CO1 (stereo not drawn)
inactive: [1] -0.4% | [2] -3% | [3] 4.7% | [4] -8.4% | [5] -17.1% | [6] -17.9%

[CH3][Sn]([CH3])([Cl])[S]CCN
inactive: [1] 29.6% | [2] 32.5% | [3] -5.55% | [4] 1.25% | [5] -15.4% | [6] 18.6%

CCOP(=O)(NC(C)C)OCC
inactive: [1] -4.55% | [2] -18.6% | [3] -2.8% | [4] 16.9% | [5] 6.8% | [6] -1.8%

CC1C2Cc3ccc(O)cc3C1(C)CCN2C (stereo not drawn)
inactive: [1] 37% | [2] 29.6% | [3] 30.6% | [4] 17.6% | [5] 35% | [6] 16.1%

C[CH2][Sn]([CH2]C)([n]1c(C)nc2ccccc21)[n]1c(C)nc2ccccc21
inactive: [1] -11.8% | [2] 2.95% | [3] -19.3% | [4] 0.3% | [5] 10.3% | [6] -12.8%

CC12C(=O)C(C)(C(c3ccccc3)=C1c1ccccc1)C1(C#N)NC21C#N (stereo not drawn)
inactive: [1] 14.9% | [2] 2.65% | [3] 22.8% | [4] 18.2% | [5] 13.8% | [6] 40%

CCCCN1C(=O)C(=C/C=C/C=C2\Oc3ccccc3N2CCCS(=O)(=O)O)C(=O)N(CCCC)C1=S
inactive: [1] 18% | [2] 2.9% | [3] 3.75% | [4] 15.7% | [5] -3.9% | [6] 27%

CC(=O)C(=O)c1ccccc1
inactive: [1] -14.6% | [2] 6.5% | [3] -0.45% | [4] -25.8% | [5] -19.7% | [6] -21.5%

C[N+](C)(C)C
inactive: [1] -0.3% and 4.95% and -7% | [2] 14.2% and -39% and -9.3% | [3] -5.75% and -25.2% and 8.3% | [4] -16.5% and 6.35% and 2.35% | [5] 21.4% and -8.1% and 8.75% | [6] -1.65% and -19.1% and -2.9%

C1CC[N-]CC1.C1CC[N-]CC1.C1CC[N-]CC1.C1CC[N-]CC1.[Cl][Rh][Cl]
inactive: [1] -12.5% | [2] 28.6% | [3] 8.5% | [4] -13.9% | [5] -58% | [6] -18.4%
